Records with an inconclusive call do not appear. The source made the active and inactive calls. Calls come from the whole dose curve; as a rule, active = well fitted inhibition curve with a large enough effect; inconclusive = small, poorly fitted or top-dose-only effect; inactive = flat fitted curve, though single readings scatter.
tested on: Zika virus NS2B-NS3 protease; assay: Primary screen GU AMC qHTS for Zika virus inhibitors (AID 1347154); conditions: Zika NS2B-NS3 unlinked protease, AMC fluorogenic substrate; series mostly up to 54.1 µM; activity change, negative = inhibition: at the top concentration;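 note: 0% = no-inhibitor control and -100% = no-enzyme control; nearly all actives have a fitted effect of over 70% in size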
How it was run: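 Fluorogenic AMC-substrate cleavage by noncovalent NS2B-NS3 protease complex (25 nM, pH 8.0 Tris buffer with Tween 20) followed for 15 minutes at room temperature (~20% conversion). Percent inhibition from ex340/em450 signal change, fitted by 4-parameter Hill equation.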

Row | Structure (SMILES) | activity change, negative = inhibition | Potency
1 | NCC1CCC(C(=O)Oc2ccc(CCC(=O)O)cc2)CC1 (centres undefined) | 3.28% (inactive) | 
2 | O=C1c2cccc(O)c2C(=O)c2c(O)cccc21 | -2.23% (inactive) | 
3 | CC(=O)OC[C@H]1O[C@@](COC(C)=O)(O[C@H]2O[C@H](COC(C)=O)[C@@H](OC(C)=O)[C@H](OC(C)=O)[C@H]2OC(C)=O)[C@@H](OC(C)=O)[C@@H]1OC(C)=O | 3.34% (inactive) | 
4 | COc1ccccc1OC(=O)Oc1ccccc1OC | -0.417% (inactive) | 
5 | CN1C(C)(C)CCCC1(C)C | 3.04% (inactive) | 
6 | CCN(CC)C(=O)c1cccc(C)c1 | -5.05% (inactive) | 
7 | CC(=O)NCc1c(I)c(NC(C)=O)c(I)c(C(=O)O)c1I | -3.69% (inactive) | 
8 | C=CCN1C[C@H](C(=O)N(CCCN(C)C)C(=O)NCC)C[C@@H]2c3cccc4[nH]cc(c34)C[C@H]21 |  | inactive
9 | CCCNC(C)(C)COC(=O)c1ccccc1 | -1.13% (inactive) | 
10 | CN(C(=O)c1c(O)c2ccccc2n(C)c1=O)c1ccccc1 |  | inactive
11 | CC(=O)Nc1ccc(C(=O)O)cc1 | 1.39% (inactive) | 
12 | CCCCCCCCCCC(CO)CCCCCCCC (centres undefined) | -0.744% (inactive) | 
13 | Cc1cc(=O)[nH]c(=S)[nH]1 | -4.74% (inactive) | 
14 | C=CCOc1ccccc1OCC(O)CNC(C)C (centres undefined) | -2.79% (inactive) | 
15 | CCCCOC(=O)c1ccc(N)cc1 | 0.602% (inactive) | 
16 | NC(=O)N[C@@H](CCC(=O)O)C(=O)O | -2.22% (inactive) | 
17 | Cc1ccc(S(=O)(=O)NC(=O)NC2CCCCCCC2)cc1 | 1.13% (inactive) | 
18 | CN[C@@H]1[C@H](O)[C@H](NC)[C@H]2O[C@@]3(O)C(=O)C[C@@H](C)O[C@H]3O[C@@H]2[C@H]1O | -3.26% (inactive) | 
19 | CC(=O)N(CC(O)CN(C(C)=O)c1c(I)c(C(=O)NCC(O)CO)c(I)c(C(=O)NCC(O)CO)c1I)c1c(I)c(C(=O)NCC(O)CO)c(I)c(C(=O)NCC(O)CO)c1I (centres undefined) | -5.77% (inactive) | 

Reference: PubChem BioAssay (NCATS)
